# Data taken from PubChem BioAssay (NCATS).
# Values joined by “and” are separate entries in the source; they are usually repeats but may differ in a detail not shown here. Equal values may be shown once. Records with an inconclusive call do not appear. Where a call stands in place of a potency, no number is given. Unmarked numbers belong to inactive results. Active and inactive are the calls of the source. Calls follow the shape of the dose curve; as a rule, active = well fitted curve in the direction sought with a large enough effect; inconclusive = small, poorly fitted or top-dose-only effect, or another doubt; inactive = no such curve, though single readings can be large; an effect the other way counts as inactive or inconclusive. Where a SMILES comes first, the peptide text is derived from it. [ ]: non-standard residue; d: D form. The star is where a group is joined. Sta = CC(C)C[C@H](N)[C@@H](O)CC(=O)O; Isovaleryl = CC(C)CC(=O)*
# What was measured:
# [1] = target: Cytochrome P450 3A7 (Homo sapiens) (UniProt P24462); experiment: Cytochrome P450 family 3 subfamily A member 7 (CYP3A7) small molecule antagonists: luciferase biochemical qHTS assay (AID 1963596); also: nearly all actives have a fitted effect of over 40% in size
# Method in brief: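 In this luminescent screen, enzyme and proluciferin substrate meet test compound for 10 min before NADPH regeneration solution drives a 1 h room-temperature reaction; detection reagent halts turnover and luminescence is read 20 min later.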
# [2] = Viability qHTS for spleen associated tyrosine kinase inhibitor (SYKi) naive MV4-11 cells (AID 1963823); also: nearly all actives have a fitted effect of over 40% in size; also: potency is read from the fitted curve at half-maximal effect
# Method in brief: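 Cells: MV4-11, SYK inhibitor naive, 500 per well. Treatment: library compounds, 72 hr, 37 C, 5% CO2. Read-out: CellTiter-Glo luminescence after 10 min RT.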
# [3] = Viability qHTS for spleen associated tyrosine kinase inhibitor (SYKi) drug resistant MV4-11 cells (AID 1963824); also: nearly all actives have a fitted effect of over 35% in size; also: potency is read from the fitted curve at half-maximal effect
# Method in brief: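 SYK inhibitor-resistant MV4-11 AML cells, 500 per well, added to predispensed compounds and incubated 72 hr at 37 C, 5% CO2. Viability measured by CellTiter-Glo luminescence after 10 min at room temperature.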
# [4] = Quantitative highthroughput screen to assess conditional lethalithy of NOMO1 cells grown in RPMI1640 with untreated serum (RPMI+s) (AID 1963876); also: nearly all actives have a fitted effect of over 35% in size; also: potency is read from the fitted curve at half-maximal effect
# Method in brief: (§1)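 Each medium arm—HPLM with 10% dialyzed FBS, or RPMI1640 with 5 mM glucose and 10% untreated or dialyzed FBS—was screened against an 11-point, 3-fold compound titration for 48 h at 37 °C, with CellTiter-Glo luminescence as endpoint.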
# [5] = Quantitative highthroughput screen to assess conditional lethalithy of NOMO1 cells grown in RPMI1640 with dialyzed fetal bovine serum (RPMI+ds) (AID 1963877); also: nearly all actives have a fitted effect of over 30% in size; also: potency is read from the fitted curve at half-maximal effect; as to Viability: series mostly up to about 46 µM
# Method in brief: as §1
# [6] = Quantitative highthroughput screen to assess conditional lethalithy of NOMO1 cells grown in Human Plasma-Like Medium with dialyzed fetal bovine serum (HPLM+ds) (AID 1963878); also: nearly all actives have a fitted effect of over 35% in size; also: potency is read from the fitted curve at half-maximal effect
# Method in brief: as §1
# [7] = Quantitative highthroughput screen to assess conditional lethalithy of P12 Ichikawa cells grown in Human Plasma-Like Medium with dialyzed fetal bovine serum (HPLM+ds) (AID 1963879); conditions: Potency: viability; also: nearly all actives have a fitted effect of over 35% in size; also: potency is read from the fitted curve at half-maximal effect; as to Viability: series mostly up to about 46 µM
# Method in brief: as §1
# [8] = Quantitative highthroughput screen to assess conditional lethalithy of P12 Ichikawa cells grown in RPMI1640 with dialyzed fetal bovine serum (RPMI+ds) (AID 1963880); conditions: Potency: P12-Ichikawa viability; also: nearly all actives have a fitted effect of over 35% in size; also: potency is read from the fitted curve at half-maximal effect
# Method in brief: as §1
# [9] = Quantitative highthroughput screen to assess conditional lethalithy of P12 Ichikawa cells grown in RPMI1640 with untreated serum (RPMI+s) (AID 1963881); conditions: Potency: viability; also: nearly all actives have a fitted effect of over 35% in size; also: potency is read from the fitted curve at half-maximal effect; as to Viability: series mostly up to about 46 µM
# Method in brief: as §1
# [10] = Quantitative highthroughput screen to assess conditional lethalithy of SEM cells grown in Human Plasma-Like Medium with dialyzed fetal bovine serum (HPLM+ds) (AID 1963882)
# Method in brief: as §1
# [11] = Quantitative highthroughput screen to assess conditional lethalithy of SEM cells grown in RPMI1640 with unreated serum (RPMI+s) (AID 1963883); also: nearly all actives have a fitted effect of over 35% in size; also: potency is read from the fitted curve at half-maximal effect
# Method in brief: as §1
# [12] = Quantitative highthroughput screen to assess conditional lethalithy of SEM cells grown in RPMI1640 with dialyzed fetal bovine serum (RPMI+ds) (AID 1963884)
# Method in brief: as §1
# [13] = Cellular viability qHTS for adrenocortical cancer (ACC) cell line SW-13 (AID 1963989); conditions: SW-13 ACC cells viability, CellTiter-Glo, 48 h; activity (max response): stronger effect = lower value;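 also: cells grown in serum-free medium with ITS supplement; nearly all actives have a fitted effect of over 65% in size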
# Method in brief: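 48 h treatment, SW-13 in ITS/DMEM serum-free; doses up to 46 uM; readout CellTiter-Glo luminescence; curve fit four-parameter logistic.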
# [14] = Cellular viability qHTS for adrenocortical cancer (ACC) cell line NCI-H295R (AID 1963990); also: nearly all actives have a fitted effect of over 60% in size
# Method in brief: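 Compound titrations (up to 46 uM final) are applied to NCI-H295R cultures for 48 h at 37C. Viable cell number is estimated by CellTiter-Glo signal, normalised to DMSO and doxorubicin controls.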
# Cytochrome P450 3A7 (Homo sapiens), sequence (P24462 whole entry, looked up): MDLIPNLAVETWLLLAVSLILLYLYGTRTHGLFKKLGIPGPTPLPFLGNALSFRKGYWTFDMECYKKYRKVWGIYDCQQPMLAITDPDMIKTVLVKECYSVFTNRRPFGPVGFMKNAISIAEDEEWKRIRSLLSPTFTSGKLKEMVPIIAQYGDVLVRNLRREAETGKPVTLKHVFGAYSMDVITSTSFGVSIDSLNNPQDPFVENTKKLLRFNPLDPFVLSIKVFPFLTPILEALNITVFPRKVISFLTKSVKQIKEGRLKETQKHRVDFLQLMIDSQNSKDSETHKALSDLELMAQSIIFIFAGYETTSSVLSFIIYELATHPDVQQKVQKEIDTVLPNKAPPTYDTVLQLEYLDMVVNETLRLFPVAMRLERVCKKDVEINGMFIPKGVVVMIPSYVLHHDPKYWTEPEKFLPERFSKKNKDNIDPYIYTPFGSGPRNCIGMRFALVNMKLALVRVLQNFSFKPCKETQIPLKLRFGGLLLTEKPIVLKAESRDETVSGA
SMILES,Potency [1],Potency [2],Potency [3],Potency [4],Potency [5],Potency [6],Potency [7],Potency [8],Potency [9],Potency [10],Potency [11],Potency [12],activity (max response) [13],Potency [14]
Cc1cc(=O)oc2cc(O)ccc12,inactive,inactive,inactive,inactive,inactive,inactive,inactive,inactive,inactive,inactive,inactive,inactive,-3.93% and 10.3%,inactive
Cc1cnc(CNC(=O)c2c(=O)c3ccc(N4CCCN(C)CC4)nc3n3c2sc2ccccc23)cn1,inactive,841 nM (active),1.68 µM (active),inactive,inactive,inactive,inactive,10.2 µM (active),–,–,2.88 µM (active),–,–,–
CN[C@@H](C)C(=O)N[C@H]1CN(C(=O)CC(C)C)CC[C@H]2CC[C@@H](C(=O)NC(c3ccccc3)c3ccccc3)N2C1=O,inactive,inactive,5.8 µM (active) and 2.35 µM (active),1.32 µM (active),2.64 µM (active),1.05 µM (active),8.33 µM (active),11.8 µM (active),8.33 µM (active),–,–,–,-12.1%,inactive
Nc1nnc(-c2cccc(Cl)c2Cl)c(N)n1,inactive,inactive,inactive,inactive,inactive,inactive,inactive,inactive,inactive,inactive,inactive,inactive,1.68% and 0.0596%,inactive
CC(C)CC(=O)N[C@H](C(=O)N[C@H](C(=O)N[C@@H](CC(C)C)[C@@H](O)CC(=O)N[C@@H](C)C(=O)N[C@@H](CC(C)C)[C@@H](O)CC(=O)O)C(C)C)C(C)C (Isovaleryl-VV[Sta]A[Sta]-OH),inactive,inactive,inactive,inactive,inactive,inactive,inactive,inactive,inactive,–,26.4 µM (active),–,4.2% and -6.21%,inactive
